Source: PubChem BioAssay AID1159580 (chemical genetic matrix, 2015)
“And” between values parts separate entries of the source, which are not always exact repeats. Equal entries are not always repeated. Hit rate of the full screen: of about 5,500 compounds, about 2,000 (36%) were called active. Not shown: some 18% with an inconclusive outcome. Cut-off read from the data, not from the text of the source: active = normalized growth mostly below about 0.91 (no sharp cut-off); inconclusive = no clear call, values can overlap the other calls; inactive = mostly above about 0.92. Some of the results follow.

Experiment: chemical genetic growth profiling, strain panel (AID 1159580);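 note: tested at 20 µM; growth read once vehicle control cultures reached saturation at 30 °C; 1 = growth at the plate median or of vehicle wells; lower values mean less growth of the strain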
Conditions: S. cerevisiae deletion strains, growth OD

Measured: normalized growth

NCCCCC(=O)O
inactive: locus YAL013W, strain DEP1, stronger effect = lower value 1.03 | locus YAL021C, strain ccr4, stronger effect = lower value 1.01 | locus YAL026C, strain drs2, stronger effect = lower value 1.02 | locus YAL030W, strain snc1, stronger effect = lower value 1.01 | locus YAL040C, strain CLN3, stronger effect = lower value 1.01 | locus YBL061C, strain skt5, stronger effect = lower value 1.02 | locus YBR009C, strain hhf1, stronger effect = lower value 1.02 | locus YBR021W, strain FUR4, stronger effect = lower value 0.976 | locus YBR023C, strain chs3, stronger effect = lower value 1.02 | locus YBR171W, strain sec66, stronger effect = lower value 1.02 | locus YBR229C, strain ROT2, stronger effect = lower value 1.02 | locus YBR231C, strain swc5, stronger effect = lower value 1.02 | locus YBR279W, strain paf1, stronger effect = lower value 1.01 | locus YCL011C, strain gbp2, stronger effect = lower value 1.02 | locus YCL016C, strain dcc1, stronger effect = lower value 1.01 | locus YCL029C, strain bik1, stronger effect = lower value 0.998 | locus YCL061C, strain MRC1 (second series), stronger effect = lower value 1 | locus YCL069W, strain vba3, stronger effect = lower value 1.01 | locus YCR088W, strain abp1, stronger effect = lower value 1.02 | locus YDL005C, strain med2, stronger effect = lower value 1.02 | locus YDL035C, strain GPR1, stronger effect = lower value 1.02 | locus YDL040C, strain nat1, stronger effect = lower value 1.02 | locus YDL074C, strain BRE1, stronger effect = lower value 1.04 | locus YDL101C, strain DUN1, stronger effect = lower value 1.03 | locus YDL134C, strain PPH21, stronger effect = lower value 1.02 | locus YDL185W, strain tfp1, stronger effect = lower value 0.995 | locus YDL192W, strain arf1, stronger effect = lower value 0.992 | locus YDR001C, strain nth1, stronger effect = lower value 1.01 | locus YDR069C, strain doa4, stronger effect = lower value 1.02 | locus YDR101C, strain arx1, stronger effect = lower value 0.985 | locus YDR137W, strain rgp1, stronger effect = lower value 1.02 | locus YDR150W, strain NUM1, stronger effect = lower value 1.03 | locus YDR159W, strain sac3, stronger effect = lower value 1.03 | locus YDR162C, strain NBP2, stronger effect = lower value 1.04 | locus YDR195W, strain ref2 1.01 | locus YDR297W, strain sur2, stronger effect = lower value 1.02 | locus YDR318W, strain mcm21, stronger effect = lower value 0.992 | locus YDR334W, strain swr1, stronger effect = lower value 1.01 | locus YDR335W, strain msn5, stronger effect = lower value 1.01 | locus YDR388W, stronger effect = lower value 0.986 | locus YDR392W, strain spt3, stronger effect = lower value 1.01 | locus YDR502C, strain sam2, stronger effect = lower value 1 | locus YEL003W, strain gim4, stronger effect = lower value 1.01 | locus YEL037C, strain rad23, stronger effect = lower value 1 | locus YEL061C, strain CIN8 (second series), stronger effect = lower value 1.01 | locus YEL061C, strain CIN8, stronger effect = lower value 1.01 | locus YER002W, strain NOP16, stronger effect = lower value 1 | locus YER015W, strain faa2, stronger effect = lower value 1.02 | locus YER016W, strain bim1, stronger effect = lower value 1.02 | locus YER110C, stronger effect = lower value 0.977 | locus YER111C, strain swi4, stronger effect = lower value 1.03 | locus YER155C, strain BEM2 (second series), stronger effect = lower value 1.04 | locus YER155C, strain BEM2, stronger effect = lower value 1.03 | locus YER167W, strain BCK2, stronger effect = lower value 1.03 | locus YFR010W, strain ubp6, stronger effect = lower value 1.01 | locus YGL078C, strain dbp3, stronger effect = lower value 0.989 | locus YGL086W, strain mad1, stronger effect = lower value 0.993 | locus YGL167C, strain pmr1, stronger effect = lower value 1.03 | locus YGL173C, strain kem1, stronger effect = lower value 1.02 | locus YGL227W, strain vid30, stronger effect = lower value 1.02 | locus YGL240W, strain doc1, stronger effect = lower value 1.03 | locus YGL248W, strain PDE1, stronger effect = lower value 1.03 | locus YGL253W, strain hxk2, stronger effect = lower value 1.01 | locus YGR078C, strain PAC10, stronger effect = lower value 1.03 | locus YGR135W, strain pre9, stronger effect = lower value 0.985 | locus YGR229C, strain SMI1, stronger effect = lower value 1.02 and 1.01 | locus YGR252W, strain gcn5, stronger effect = lower value 0.917 | locus YHR013C, strain ard1, stronger effect = lower value 1.04 | locus YHR027C, strain rpn1, stronger effect = lower value 1.01 | locus YHR030C, strain SLT2, stronger effect = lower value 1.02 and 0.975 | locus YHR079C, strain IRE1 (second series), stronger effect = lower value 0.992 | locus YHR079C, strain IRE1, stronger effect = lower value 0.961 | locus YHR094C, strain hxt1, stronger effect = lower value 1 | locus YHR129C, strain ARP1, stronger effect = lower value 1.02 | locus YHR142W, strain chs7, stronger effect = lower value 1.03 | locus YHR200W, strain rpn10, stronger effect = lower value 1.01 | locus YIL066C, strain RNR3, stronger effect = lower value 1.02 | locus YIL073C, strain SPO22, stronger effect = lower value 1.02 | locus YIL125W, strain kgd1, stronger effect = lower value 0.994 | locus YIR030C, strain dcg1, stronger effect = lower value 0.998 | locus YJL092W, strain hpr5, stronger effect = lower value 1.02 | locus YJL095W, strain BCK1 (second series), stronger effect = lower value 1.03 | locus YJL095W, strain BCK1, stronger effect = lower value 1.02 and 0.979 | locus YJL115W, strain asf1, stronger effect = lower value 1.02 | locus YJL129C, strain trk1, stronger effect = lower value 1.03 | locus YJL134W, strain LCB3, stronger effect = lower value 1.02 | locus YJL154C, strain vps35, stronger effect = lower value 1.02 | locus YJL164C, strain tpk1, stronger effect = lower value 1.02 | locus YJL166W, strain qcr8, stronger effect = lower value 1.02 | locus YJL168C, strain set2, stronger effect = lower value 0.991 | locus YJL187C, strain SWE1 (second series), stronger effect = lower value 1.02 | locus YJR043C, strain POL32, stronger effect = lower value 1.03 | locus YJR066W, strain TOR1, stronger effect = lower value 0.902 | locus YJR075W, strain HOC1, stronger effect = lower value 1.03
